This is an account of results in PubChem BioAssay (Tox21).

SMILES strings stand for the structures. Values without a mark were called inactive. Results filed as inconclusive are left out. Calls of active or inactive are those of the source. Unless noted, the call rests on the fitted dose curve; in most records, active means well fitted curve in the direction sought with a large enough effect in the repeat runs; inconclusive means weak or mixed curves; inactive means no such curve, though single readings can be large; an effect the other way counts as inactive or inconclusive.

Assay [1] can be described thus: qHTS assay to identify small molecule agonists of the hypoxia (HIF-1) signaling pathway - cell viability counter screen (AID 1224844; calls by dose curve; further: nearly all actives have a fitted effect of over 50% in size; further: potency means the concentration at half of the fitted maximal effect). Put shortly:
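In this counter screen, HRE-bla ME-180 cell viability after 17 hrs of compound exposure at 37C was read by CellTiter-Glo luminescence, multiplexed with the beta-lactamase reporter measurement.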

Assay [2] in a line: qHTS assay to identify small molecule agonists of the hypoxia (HIF-1) signaling pathway (AID 1224846; active means well fitted activation curve with a large enough effect in the signal ratio in the repeat runs, not every such curve was filed as active; the % refers to the signal ratio). Put shortly:
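ME-180 HRE-bla reporter cells; compounds in DMSO, 17 h at 37C; read-out beta-lactamase via CCF4-AM FRET.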

Assay [3] can be described thus: qHTS assay to identify small molecule agonists of H2AX - cell viability counter screen (AID 1224847; calls by dose curve; further: nearly all actives have a fitted effect of over 30% in size; further: potency means the concentration at half of the fitted maximal effect). The procedure, abridged:
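Cytotoxicity counter screen in wild-type CHO-K1 cells: a 3 hr compound treatment at 37C across 15 concentrations, followed by CellTiter-Glo luminescence to gauge viable cells.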

Assay [4] in a line: qHTS RealTime-Glo MT Cell Viability Assay in HepG2 cells - 24 hour (AID 1224867). Further: nearly all actives have a fitted effect of over 50% in size. Further: potency means the concentration at half of the fitted maximal effect. Put shortly:
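HepG2 cells were seeded at 600 cells/well together with NanoLuc luciferase and a cell-permeant prosubstrate, preincubated 5 h at 37 C/5% CO2, then pin-dosed with compounds in DMSO. Nonlytic luminescence from viable cells was read at each time point.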

The nature of assay [5]: qHTS RealTime-Glo MT Cell Viability Assay in HEK293 cells - 32 hour (AID 1224868). Further: nearly all actives have a fitted effect of over 50% in size. Further: potency means the concentration at half of the fitted maximal effect. The procedure, abridged:
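HEK293 cells were seeded at 600 cells/well together with NanoLuc luciferase and cell-permeant prosubstrate, preincubated 5 h at 37 C/5% CO2, then given compound in DMSO by pintool. Luminescence from viable-cell prosubstrate reduction was read repeatedly over 40 h.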

Assay [6] is described as follows: A CellTox Green Cytotoxicity Assay to monitor cytotoxicity in HEK293 cells - 0 hour (AID 1224869). Further: nearly all actives have a fitted effect of over 50% in size. Put shortly:
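Real-time, in one plate: 600 HEK293 cells/well with dead-cell DNA dye, pinned compound after 5 h, 37 C incubation over 40 h; viable cells give no appreciable fluorescence.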

Assay [7] can be described thus: qHTS assay to identify small molecule agonists of the estrogen related receptor (ERR) signaling pathway from Tox21 library (AID 1224849; calls by dose curve; further: nearly all actives have a fitted effect of over 15% in size). The conditions noted are these: ERR reporter cell line, ONE-Glo luciferase, 18 h; at 92.4 µM (top of the series) unless noted. Put shortly: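 Luciferase activity in ERR pathway reporter cells served as the agonist readout; exposure lasted 18 h at 37 C, with ONE-Glo detection after 30 min at room temperature.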

A short description of assay [8]: qHTS assay to identify small molecule antagonists of the estrogen related receptor (ERR) signaling pathway from Tox21 library (AID 1224848). Further: nearly all actives have a fitted effect of over 50% in size. Further: potency means the concentration at half of the fitted maximal effect. Put shortly:
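Quantitative high-throughput format: ERR reporter cells (2,000/well) pre-incubated 6 h, treated 18 h at 37 C with compounds in DMSO alongside positive and negative controls, then read by ONE-Glo luminescence.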

Assay [9] in a line: qHTS assay to identify small molecule agonists of H2AX (AID 1224845; active means well fitted activation curve with a large enough effect in the signal ratio in the repeat runs, not every such curve was filed as active; the % refers to the signal ratio). The procedure, abridged:
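Wild-type CHO-K1 cells, plated overnight, exposed 3hr at 37C to 15 concentrations (0.76% DMSO final). Lysed, then HTRF anti-pH2AX (S139) cryptate and anti-H2AX-d2 antibodies, 24 hr room temperature; 665/620 nm emission read.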
On the % scale 0 is the no-effect control and ±100 the full control effect.

As for `CCOC(=O)[C@H](CCc1ccccc1)N[C@@H](C)C(=O)N(CC(=O)O)C1Cc2ccccc2C1`, the Potency in [1] was 7.56 µM (active). The result in assay [2] was inactive. The Potency entry in assay [3], in assay [4], in assay [5] and in assay [6] was “inactive” each time.

Consider `CC(=O)[C@H]1[C@H](C#N)C[C@H]2[C@@H]3CC=C4C[C@@H](O)CC[C@]4(C)[C@H]3CC[C@@]21C`, for which the Potency entry in assay [1], in assay [4] and in assay [6] was “inactive” throughout. Further, the activity change, positive = activation in [7] was -13.1% [at 42.5 µM].

`C[C@@H](O[C@H]1OCCN(Cc2n[nH]c(=O)[nH]2)[C@H]1c1ccc(F)cc1)c1cc(C(F)(F)F)cc(C(F)(F)F)c1`: the results for the Potency in assay [8], in assay [4] and in [5] were 23.7 µM (active), 21.3 µM (active) and 16.9 µM (active), respectively. In addition, the activity change, positive = activation in [7] was -53.3% [at 42.5 µM]. Besides, in assay [6], the Potency result is “inactive”.

As to `CCOC(=O)c1ccc(I)cc1`, in [2], the result was inactive. Moreover, the Potency entry in assay [3], in [8], in assay [4] and in assay [6] was “inactive” in each case. In addition, the activity change, positive = activation in assay [7] is -4.74%.

Take `CCOc1cccc(-n2cc(C(=O)N3CCN(c4cc(C(=O)O)c5ccccc5c4)CC3)nc2-c2ccc(C)cc2)c1`: in [2], the compound was classed as inactive. Further, the activity change, positive = activation in assay [7] is -37.7%. Moreover, the Potency entry in assay [4], in assay [5] and in assay [6] was “inactive” throughout.

Regarding `Oc1cccc(O)c1O`, the Potency entry in [1], in [8], in assay [4], in assay [5] and in [6] was “inactive” throughout. In assay [2], the compound was called inactive. Also, in [7], the activity change, positive = activation was 0.0681%.

Turning to `Nc1nc2ccc([N+](=O)[O-])cc2s1`, the Potency entry in assay [3], in assay [4] and in [6] was “inactive” in each case.

In the case of `CCCCN(CCN(CCCC)C(=O)N1CCOCC1)C(=O)N1CCOCC1`, the Potency result in assay [9], in assay [3], in [4], in assay [5] and in [6] was “inactive” in each case. In addition, in [2], the call was inactive.

As for `Nc1ccc(N=Nc2ccccc2)c(N)c1`, the Potency result in assay [1] and in assay [6] was “inactive” throughout. Also, the result in [2] was inactive. For the same compound, the results for the Potency in assay [3] and in assay [5] were 98.6 µM (active) and 42.7 µM (active), respectively.

For `CCC(=O)C1CC(C(C)C)CC=C1C` (configuration not stated), the Potency result in [9], in [3], in [8], in assay [4], in assay [5] and in [6] was “inactive” each time. In addition, in assay [7], the activity change, positive = activation is 5.57%.

For `Oc1cc2c(cc1O)[C@H]1c3ccc(O)c(O)c3OC[C@@]1(O)C2`, the call in [2] was inactive. In addition, the activity change, positive = activation in assay [7] was -31.7%. Moreover, the Potency in assay [4] was 49.6 µM (active). Further, the Potency result in assay [5] and in assay [6] was “inactive” each time.

As to `O=C(/C=C/c1ccccc1)OCCc1ccccc1`, the Potency result in assay [1], in [3], in assay [4], in [5] and in assay [6] was “inactive” each time. The compound was classed as inactive in assay [2].

For the compound `O=C1NCCN1CCO`, the Potency entry in assay [1], in [3], in assay [4], in [5] and in [6] was “inactive” in each case. Besides, the result in [2] was inactive.

Turning to `CC(=O)c1ccc([N+](=O)[O-])cc1`, the Potency result in assay [9], in assay [3], in [8], in assay [4], in assay [5] and in assay [6] was “inactive” each time. Also, in assay [2], the compound was classed as inactive. The activity change, positive = activation in assay [7] is 1.22%.

On to `Cc1cc(O)ccc1O`, for which the Potency in assay [3] was 51 µM (active). Besides, the activity change, positive = activation in assay [7] is -73.6% (active). In addition, the Potency result in assay [4] and in assay [6] was “inactive” throughout.

Consider `C=C(C)C(=O)OCCOCCOC(=O)C(=C)C`, for which the Potency entry in assay [9], in assay [3], in assay [8], in assay [4], in [5] and in assay [6] was “inactive” each time. Moreover, in assay [2], the compound was classed as inactive. Besides, in [7], the activity change, positive = activation was 6.4%.

In the case of `CC1=C(Br)C(=O)C(Br)=C/C1=C(/c1ccccc1S(=O)(=O)O)c1cc(Br)c(O)c(Br)c1C`, the result in [2] was inactive. Moreover, the Potency in [3] was 21.7 µM (active). For the same compound, in assay [7], the activity change, positive = activation was -55.4% [at 42.5 µM]. The Potency entry in assay [4], in [5] and in assay [6] was “inactive” each time.
